What all share (test): log2 fold change, soluble protein after heating vs DMSO (PISA); higher = thermal stabilisation; K562 cells, 10 uM, 30 min; active = over 0.2 and 3.5 SD of the protein, either way, in both replicates (recomputed)
Compound in assay [1]: C#Cc1cccc(Nc2ncnc3cc(OCCOC)c(OCCOC)cc23)c1 [erlotinib]
The gist of the method: (§1)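 K562 cells at 2×10^6 cells/mL were treated for 30 min with 10 μM compound, and aliquots were heated for 3 min over 48°C-58°C before pooling. Extraction used PBS with 0.5% NP-40 at 4°C, and soluble protein was the supernatant after 21,000xg for 90 min, measured by TMTpro 16plex LC-MS/MS with channel sums equalised. Thermal stability values, relative to control samples and from duplicates, are log2 fold changes.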

Compound in assay [2]: C/C(=N\NC(=O)C1=CC(=CC=C1)S(=O)(=O)N2CCOCC2)/C3=C(C=CC(=C3)Cl)O
The gist of the method:
as §1

Compound in assay [3]: C1=CC(=C(C=C1Cl)C2=NC3=NC=CN=C3C(=N2)NC4=CC=NC=C4)F
In a few lines: as §1

Compound in assay [4]: C1=CC(=CC=C1C2=NC3=C(N2)C=C(C=C3)C(=O)N)OC4=CC=C(C=C4)Cl
The gist of the method: as §1

Compound in assay [5]: C1=CC2=C(C=CC(=C2)/C=C\3/C(=O)NC(=NCC4=CC=CS4)S3)N=C1
In a few lines:
as §1

Compound in assay [6]: C1=CC2=NC=CN=C2C=C1/C=C/3\C(=O)NC(=O)S3
The gist of the method:
as §1

Compound in assay [7]: C1=CC=C(C=C1)C2=NC(=C(N2)C3=CC=NC=C3)C4=CC(=C(C=C4)Cl)O
The gist of the method: as §1

Compound in assay [8]: C1=CC=C2C(=C1)C3=NNC4=CC=CC(=C43)C2=O
The gist of the method: as §1

Compound in assay [9]: C1CCN(C1)C(=O)NC2=CC=CC(=C2)NC3=NC=C(C(=N3)NCCC4=CN=CN4)Br
In a few lines:
as §1

Compound in assay [10]: C1CN(CCC1(CC2=CC=C(C=C2)Cl)N)C3=NC=NC4=C3C=CN4
The gist of the method:
as §1

About 7,900 targets were measured; listed, in parts, are those with a hit and a random draw of the rest. About 0.6% of all pairs of compound and target were hits. A number with no mark means an inactive call.

UniProt Q8N5Y8, sequence (Q8N5Y8 whole entry, looked up): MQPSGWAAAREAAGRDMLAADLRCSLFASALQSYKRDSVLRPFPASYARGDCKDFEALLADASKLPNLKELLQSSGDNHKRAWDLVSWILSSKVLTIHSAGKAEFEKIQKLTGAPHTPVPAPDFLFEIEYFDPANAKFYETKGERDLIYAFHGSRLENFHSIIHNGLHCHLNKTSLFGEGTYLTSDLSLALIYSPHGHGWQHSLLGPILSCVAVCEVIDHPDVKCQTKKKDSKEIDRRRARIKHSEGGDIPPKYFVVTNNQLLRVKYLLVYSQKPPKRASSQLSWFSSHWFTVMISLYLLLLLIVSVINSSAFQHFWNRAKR
UniProt Q9Y3E5, sequence (Q9Y3E5 whole entry, looked up): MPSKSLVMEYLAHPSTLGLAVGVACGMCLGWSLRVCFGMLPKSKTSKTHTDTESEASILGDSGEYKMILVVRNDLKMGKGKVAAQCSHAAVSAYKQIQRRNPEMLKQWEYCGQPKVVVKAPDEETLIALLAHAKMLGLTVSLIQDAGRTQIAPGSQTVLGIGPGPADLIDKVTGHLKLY
UniProt O00408, sequence (O00408 whole entry, looked up): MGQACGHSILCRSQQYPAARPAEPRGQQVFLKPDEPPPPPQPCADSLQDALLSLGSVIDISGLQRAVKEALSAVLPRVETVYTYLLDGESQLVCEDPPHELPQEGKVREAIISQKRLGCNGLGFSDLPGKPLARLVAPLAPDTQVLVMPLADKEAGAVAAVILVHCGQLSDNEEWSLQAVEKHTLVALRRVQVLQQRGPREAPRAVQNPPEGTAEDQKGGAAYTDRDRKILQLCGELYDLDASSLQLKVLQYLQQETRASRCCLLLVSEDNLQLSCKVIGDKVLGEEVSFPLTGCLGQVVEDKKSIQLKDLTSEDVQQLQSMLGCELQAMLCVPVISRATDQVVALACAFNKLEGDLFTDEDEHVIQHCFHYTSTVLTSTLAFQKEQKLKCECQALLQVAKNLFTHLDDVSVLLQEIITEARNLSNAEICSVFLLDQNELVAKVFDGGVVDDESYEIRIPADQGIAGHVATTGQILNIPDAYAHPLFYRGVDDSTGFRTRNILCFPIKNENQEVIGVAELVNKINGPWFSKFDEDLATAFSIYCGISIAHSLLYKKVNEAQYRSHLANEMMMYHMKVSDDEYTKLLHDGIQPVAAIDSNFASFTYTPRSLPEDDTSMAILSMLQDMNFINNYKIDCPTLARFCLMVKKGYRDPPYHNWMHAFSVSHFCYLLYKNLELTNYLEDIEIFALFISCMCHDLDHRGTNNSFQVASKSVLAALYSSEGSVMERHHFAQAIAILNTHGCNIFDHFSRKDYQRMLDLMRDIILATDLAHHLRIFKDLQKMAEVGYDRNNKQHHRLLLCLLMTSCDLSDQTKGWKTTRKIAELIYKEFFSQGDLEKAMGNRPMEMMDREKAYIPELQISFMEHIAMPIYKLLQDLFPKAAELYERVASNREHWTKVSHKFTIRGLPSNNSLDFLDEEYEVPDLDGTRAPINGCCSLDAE
UniProt Q9NP80, sequence (Q9NP80 whole entry, looked up): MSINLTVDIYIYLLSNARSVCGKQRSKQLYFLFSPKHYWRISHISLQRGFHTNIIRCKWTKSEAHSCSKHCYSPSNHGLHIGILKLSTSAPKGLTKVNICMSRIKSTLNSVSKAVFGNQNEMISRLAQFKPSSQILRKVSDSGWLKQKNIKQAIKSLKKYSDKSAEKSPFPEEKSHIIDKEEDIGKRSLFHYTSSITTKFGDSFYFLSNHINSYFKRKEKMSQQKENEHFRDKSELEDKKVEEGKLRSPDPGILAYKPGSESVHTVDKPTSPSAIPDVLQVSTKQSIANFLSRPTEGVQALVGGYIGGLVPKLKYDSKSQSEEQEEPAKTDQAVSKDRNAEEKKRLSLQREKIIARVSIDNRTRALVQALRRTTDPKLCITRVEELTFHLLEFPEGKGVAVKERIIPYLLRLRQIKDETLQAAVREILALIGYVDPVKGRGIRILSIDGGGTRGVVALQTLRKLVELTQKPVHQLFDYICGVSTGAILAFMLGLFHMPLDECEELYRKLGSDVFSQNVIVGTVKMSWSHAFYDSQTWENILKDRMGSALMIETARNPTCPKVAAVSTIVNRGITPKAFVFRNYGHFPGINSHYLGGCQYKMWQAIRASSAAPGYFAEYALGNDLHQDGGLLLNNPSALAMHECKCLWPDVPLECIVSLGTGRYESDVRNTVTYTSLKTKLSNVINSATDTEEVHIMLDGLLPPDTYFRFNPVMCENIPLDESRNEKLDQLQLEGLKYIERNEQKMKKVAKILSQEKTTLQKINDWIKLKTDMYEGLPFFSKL
UniProt P46019, sequence (P46019 whole entry, looked up): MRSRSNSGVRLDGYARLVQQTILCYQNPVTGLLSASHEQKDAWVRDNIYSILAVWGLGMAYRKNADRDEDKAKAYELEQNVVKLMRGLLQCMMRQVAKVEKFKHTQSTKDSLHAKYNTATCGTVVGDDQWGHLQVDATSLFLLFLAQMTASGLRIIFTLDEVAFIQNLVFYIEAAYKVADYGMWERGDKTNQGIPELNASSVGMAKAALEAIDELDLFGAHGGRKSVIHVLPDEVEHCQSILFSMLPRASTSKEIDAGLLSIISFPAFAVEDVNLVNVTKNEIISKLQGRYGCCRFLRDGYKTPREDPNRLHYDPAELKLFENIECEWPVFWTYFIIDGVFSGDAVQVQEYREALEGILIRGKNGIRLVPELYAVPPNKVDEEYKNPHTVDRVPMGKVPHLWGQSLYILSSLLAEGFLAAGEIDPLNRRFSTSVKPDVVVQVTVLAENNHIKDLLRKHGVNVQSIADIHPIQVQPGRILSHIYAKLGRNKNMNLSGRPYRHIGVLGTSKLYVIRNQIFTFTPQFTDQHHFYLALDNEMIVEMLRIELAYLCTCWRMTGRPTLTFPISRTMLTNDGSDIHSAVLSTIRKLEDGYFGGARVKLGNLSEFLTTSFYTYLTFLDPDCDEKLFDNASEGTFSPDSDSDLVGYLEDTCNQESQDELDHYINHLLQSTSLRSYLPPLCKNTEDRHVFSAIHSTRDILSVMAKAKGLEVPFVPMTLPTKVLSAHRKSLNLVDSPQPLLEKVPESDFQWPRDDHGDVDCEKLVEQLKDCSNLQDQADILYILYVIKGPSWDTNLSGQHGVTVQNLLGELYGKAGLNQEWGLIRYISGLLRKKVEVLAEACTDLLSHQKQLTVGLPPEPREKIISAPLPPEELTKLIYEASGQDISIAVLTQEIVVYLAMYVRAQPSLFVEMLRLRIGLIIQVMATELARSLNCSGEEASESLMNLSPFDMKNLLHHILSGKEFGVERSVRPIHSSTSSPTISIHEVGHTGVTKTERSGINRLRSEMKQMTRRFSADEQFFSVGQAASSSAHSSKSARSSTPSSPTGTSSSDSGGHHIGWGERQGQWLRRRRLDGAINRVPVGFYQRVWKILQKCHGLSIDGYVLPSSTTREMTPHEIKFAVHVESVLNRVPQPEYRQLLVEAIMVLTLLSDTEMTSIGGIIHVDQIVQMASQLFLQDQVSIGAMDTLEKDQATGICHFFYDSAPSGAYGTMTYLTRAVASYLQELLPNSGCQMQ
UniProt O60256, sequence (O60256 whole entry, looked up): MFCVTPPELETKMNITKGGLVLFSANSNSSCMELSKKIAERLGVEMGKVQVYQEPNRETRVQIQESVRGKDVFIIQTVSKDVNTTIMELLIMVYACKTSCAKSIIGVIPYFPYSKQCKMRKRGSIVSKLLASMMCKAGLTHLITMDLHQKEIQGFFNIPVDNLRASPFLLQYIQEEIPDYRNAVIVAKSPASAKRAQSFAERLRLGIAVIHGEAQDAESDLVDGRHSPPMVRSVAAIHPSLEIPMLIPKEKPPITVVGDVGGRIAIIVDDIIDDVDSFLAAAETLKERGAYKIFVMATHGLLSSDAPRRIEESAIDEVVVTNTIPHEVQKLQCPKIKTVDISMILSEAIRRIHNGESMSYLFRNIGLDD
UniProt O00625, sequence (O00625 whole entry, looked up): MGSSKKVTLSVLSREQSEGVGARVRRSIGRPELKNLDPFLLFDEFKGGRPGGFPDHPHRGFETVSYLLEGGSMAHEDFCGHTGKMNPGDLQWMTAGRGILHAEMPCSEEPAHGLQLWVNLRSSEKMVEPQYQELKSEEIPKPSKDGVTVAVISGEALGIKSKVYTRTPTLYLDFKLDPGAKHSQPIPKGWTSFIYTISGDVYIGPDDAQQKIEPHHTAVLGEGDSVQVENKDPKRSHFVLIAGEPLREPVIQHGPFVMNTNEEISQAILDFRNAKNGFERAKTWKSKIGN
UniProt O43924, sequence (O43924 whole entry, looked up): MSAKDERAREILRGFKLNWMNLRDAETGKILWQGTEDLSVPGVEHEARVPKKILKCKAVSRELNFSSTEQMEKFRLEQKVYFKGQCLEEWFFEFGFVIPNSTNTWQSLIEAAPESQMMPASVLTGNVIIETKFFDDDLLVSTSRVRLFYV
UniProt Q6EEV4, sequence (Q6EEV4 whole entry, looked up): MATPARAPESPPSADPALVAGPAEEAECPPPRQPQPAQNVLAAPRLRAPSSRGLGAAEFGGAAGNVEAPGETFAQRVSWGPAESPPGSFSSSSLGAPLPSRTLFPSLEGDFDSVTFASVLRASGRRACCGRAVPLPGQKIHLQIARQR
UniProt P53801, sequence (P53801 whole entry, looked up): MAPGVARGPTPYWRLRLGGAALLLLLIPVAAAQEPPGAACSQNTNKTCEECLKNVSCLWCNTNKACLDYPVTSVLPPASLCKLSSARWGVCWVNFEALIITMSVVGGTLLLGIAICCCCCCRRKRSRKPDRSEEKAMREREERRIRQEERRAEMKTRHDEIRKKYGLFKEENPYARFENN

Take PDE2A (UniProt O00408): the log2 fold change is -0.055 in [1]; -0.521 (active) in assay [2]; -0.011 in assay [3]; -0.034 in assay [4]; 0.161 in [5]; -0.099 in [6]. The log2 fold change in [7] is 0.137; in [8] it was 0.113; in [9], -0.077; in assay [10], 0.184.
For the target PTRH2 (UniProt Q9Y3E5), the log2 fold change in assay [1] was 0.015; in assay [2], 0.048; in [3], 0.125; in [4] it was -0.002; in [5] it was 0.049; in assay [6] it was -0.004. Further, the log2 fold change in [7] was 0.169; in [8], -0.022; in assay [9] it was -0.038; in assay [10], 0.007.
Take PTDSS1 (UniProt P48651): the log2 fold change is -0.076 in assay [1]; -0.12 in assay [2]; -0.099 in assay [3]; 0.045 in assay [4]; -0.031 in assay [5]; -0.114 in [6]. Moreover, the log2 fold change in assay [7] was 0.03; in assay [8] it was 0.041; in assay [9], 0.016; in assay [10] it was -0.058.
Turning to PIR (UniProt O00625), the log2 fold change is -0.027 in assay [1]; -0.058 in assay [2]; 0.025 in [3]; 0.464 (active) in [4]; 0.111 in [5]; 0.031 in assay [6]. Further, the log2 fold change in assay [7] is -0.027; in [8], 0.225 (active); in [9] it was -0.053; in assay [10], -0.002.
As for PARP16 isoform 3 (UniProt Q8N5Y8), the log2 fold change in [1] is 0.025; in [2], 0.049; in assay [3], -0.055; in assay [4], -0.018; in assay [5], -0.029; in assay [6] it was 0.102. Moreover, the log2 fold change in assay [8] was -0.013; in assay [9], -0.026; in assay [10] it was 0.067.
Take PNPLA8 (UniProt Q9NP80): the log2 fold change in [1] was 0.101; in assay [2] it was 0.031; in assay [3] it was 0.014; in assay [4], -0.029; in assay [5] it was 0.008; in assay [6], 0. In addition, the log2 fold change is 0.089 in [7], 0.022 in [8], 0.018 in [9] and 0.037 in assay [10].
For the target PRPSAP2 (UniProt O60256), the log2 fold change in assay [1] was 0.053; in assay [2] it was 0.033; in [3], -0.017; in assay [4] it was -0.028; in [5], -0.06; in assay [6] it was 0.017. The log2 fold change was -0.006 in assay [7], 0.029 in assay [8], -0.02 in assay [9] and 0.009 in assay [10].
Regarding PHKA2 (UniProt P46019), the log2 fold change in assay [1] was -0.077; in [2] it was 0.029; in [3], 0.041; in assay [4], -0.008; in [5] it was -0.011; in assay [6], 0.041. The log2 fold change is -0.028 in assay [7], -0.026 in assay [8], 0.004 in assay [9] and 0.004 in assay [10].
For PTTG1IP (UniProt P53801), the log2 fold change in assay [1] is -0.011; in assay [2], -0.06; in assay [3] it was -0.039; in [4], -0.001; in assay [5], 0.026; in assay [6], 0.033. Further, the log2 fold change in assay [8] is -0.082; in [9] it was 0.037; in [10], 0.01.
For the target POLR2M (UniProt Q6EEV4), the log2 fold change in [1] was -0.044; in [2] it was 0.096; in assay [3], 0.242; in assay [4] it was 0.223; in assay [5], -0.006; in assay [6], -0.001. Further, the log2 fold change in [8] was -0.048; in assay [9] it was -0.041; in [10], 0.024.
PDE6D (UniProt O43924): the log2 fold change in [1] is -0.094; in [2], 0.055; in assay [3], -0.082; in [4], -0.102; in [5] it was 0.078; in [6], 0.004. Besides, the figures for the log2 fold change in [8], in [9] and in assay [10] were 0.115, 0.417 and 0.028, respectively.

Source of the values: the supplement of paper PMC10849652.
